The values below come from PubChem BioAssay AID686970 (National Center for Advancing Translational Sciences (NCATS), 2013).

Molecules are shown by their SMILES. The campaign covered roughly 360,000 compounds. About 6,000 (1.7%) were called active. Roughly 8% stayed inconclusive and do not appear here. What follows is part of a selection rich in actives, with near analogues and random picks from the rest. A call without a number means that no potency is given here. A number with no mark means an inactive call. The call rests on the fitted dose curve; in most records, active means well fitted cell-killing curve with a large enough effect; inconclusive means small, poorly fitted or top-dose-only effect, or effect the other way; inactive means flat fitted curve, though single readings scatter.
Potency means the concentration at half of the fitted maximal effect.

A short description of this assay: qHTS for induction of synthetic lethality in tumor cells producing 2HG: qHTS for the HT-1080-NT fibrosarcoma cell line.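 Further: NT is the 2HG producing partner of a matched IDH1 knockdown line; nearly all actives have a fitted effect of over 55% in size.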 The note with it: HT-1080-NT fibrosarcoma viability, CellTiter-Glo ATP luminescence, 48 h; series mostly up to 46.1 µM. The essentials:
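Viability by CellTiter-Glo luminescence after 48 h compound exposure at 37C of HT-1080-NT cells (750/well, RPMI, 5% FBS). % activity scaled between DMSO wells and medium-only wells, then curve-fitted and categorized by curve class.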
In general terms: In qHTS, concentration-response curves come from the screen itself.
As for `CC1(C)NC(=O)N(CC(=O)Nc2ccc(-c3ccccc3)cc2)C1=O`, the Potency entry was “inactive”.
Regarding `COc1ccc(C(O)c2nc(-c3ccc4c(c3)OCO4)cs2)cc1` (stereo not drawn), the Potency entry is “inactive”.
On the same count and under the same terms, next, `COc1ccc(N/N=C2/CCCCC2=O)cc1`: 1.26 µM (active).
With `Cc1ccccc1NC(=O)CSc1nc2ccc(Nc3nc(N4CCOCC4)nc(N4CCOCC4)n3)cc2s1`, the Potency entry was “inactive”.
On the same count and under the same terms, next, `CCCNC(=O)C1(C)CCN(Cc2csc(-c3ccc(Cl)cc3)n2)C1` (stereo not drawn): “inactive”.
`CC(NC(=O)c1ccccc1)C(=O)Nc1ccccc1` (stereo not drawn): the Potency entry was “inactive”.
Still for that read-out and setting: next, `CCN(CC)C(=O)C1=C(C)N(Cc2ccc(F)cc2)C(=O)C(CC(=O)NCc2cccc3ccccc23)C1` (stereo not drawn): “inactive”.
Regarding `CCc1nc(C)cn1S(=O)(=O)c1cc([N+](=O)[O-])ccc1Cl`, the Potency is 4.11 µM (active).
Same read-out and setting: under `Cc1ccc(S(=O)(=O)/N=C2\C=C(NS(=O)(=O)c3ccc(C)cc3)C(=O)c3ccccc32)cc1` stands “inactive”; under `Cc1ccsc1C(=O)OCC(=O)c1cc(C)n(CC2CCCO2)c1C` (stereo not drawn), “inactive”; under `CCCCN(C=O)c1c(CC)nc2c(OCc3ccccc3C(=O)OC)cccn12`, “inactive”.
The same measure, in the same setting: under `COc1ccc(CNC(=O)CCN2C(=O)c3ccccc3C2=O)cc1` stands “inactive”; under `CCc1nc2ccc(C(=O)Nc3ccc(OC)c(OC)c3)cn2c1N(C)C(=O)c1cccc(OC)c1`, “inactive”; under `COC(=O)c1sc(-c2ccc(C(C)(C)C)cc2)cc1NC(=O)/C=C/C(=O)O`, 11.6 µM (active).
`CCC(C)N(C(=O)CSc1nnnn1-c1ccccc1OC)C1CCS(=O)(=O)C1` (stereo not drawn): the activity, negative = less viability is -3.07% [at 9.24 µM].
As to `CN(C)CCN(C(=O)CN1C(=O)c2ccccc2C1=O)c1nc2cc3c(cc2s1)OCCO3`, the Potency result was “inactive”.
Take `COC(=O)[C@]12CCCCC=C1N(CCC1=CCCCC1)C(=O)[C@H](CC(=O)N1CCSCC1)C2`: the Potency entry is “inactive”.
Still for that read-out and setting: next, `C=CCC[C@@H](CCCCC)OC(=O)/C=C/[C@@H](O)[C@H](O)C[C@H](O)CC=C`: “inactive”.
On to `CC1(C)N=C(N)NC(Nc2ccc(Cl)cc2)=N1`, for which the Potency result was “inactive”.
The same measure, in the same setting: under `COc1cccc(-n2cc(C(=O)O)c3ccccc3c2=O)c1` stands 14.1 µM (active); under `COC(=O)C[C@H]1C=C[C@H](NC(=O)c2ccc(F)cc2)[C@@H](CO)O1`, “inactive”.
On the same count and under the same terms, next, `CN(c1ccccc1)S(=O)(=O)c1ccc(Cl)c(C(=O)NCCc2c[nH]c3ccccc23)c1`: “inactive”; `COCCNc1ncnc2c1ncn2[C@H]1CN(CCN2CCOCC2)C[C@@H](CO)O1`: “inactive”.
With `Cc1cccc(C)c1NC(=O)C(c1ccc(C(F)(F)F)cc1)n1c(=O)c(-c2ccco2)nc2ccccc21` (stereo not drawn), the Potency result was “inactive”.
`Cc1ccc(C)c(S(=O)(=O)N2CCN(c3ncnc4sccc34)CC2)c1`: the Potency was 5.8 µM (active).
The same measure, in the same setting: under `Cc1occc1C(=O)NNC(=S)NCC(C)C` stands “inactive”; under `CC(=O)c1cccc(-c2cnc3c(NC=O)cc(-c4cccc(C(=O)N(C)C)c4)cn23)c1`, “inactive”.
On to `COc1ccc(CCNC(=O)NS(=O)(=O)c2ccc(C)cc2)cc1OC`, for which the Potency result is “inactive”.
On the same count and under the same terms, next, `COc1ccc2c(c1)c(=Cc1ccc(N(C)C)cc1)c1cc(-c3ccccc3)[n+](C)n12`: 13 µM (active).
Same read-out and setting: next, `CCc1c(N=O)c(-c2ccccc2)n(O)[n+]1[O-]`: “inactive”; `Oc1ccccc1N1CCN(C(=S)NCc2ccccc2)CC1`: “inactive”; `COc1ccc(NC(=O)C(Br)C(C)C)cc1` (stereo not drawn): “inactive”.
On the same count and under the same terms, next, `O=C(CSc1ccc(Cl)cc1)NC1CC1`: “inactive”; `O=S(=O)(O)c1nc2ccccc2n1Cc1ccc(Cl)cc1Cl`: “inactive”; `COc1ccc(Br)cc1/C=N/Nc1ccc(Cl)c(C(=O)O)c1`: “inactive”.
On to `COC(=O)C1(C(=O)OC)C/C=C\CN(S(=O)(=O)c2ccccc2[N+](=O)[O-])CCC1`, for which the Potency result was “inactive”.
In the case of `CC(=O)Nc1ccc(Nc2c([N+](=O)[O-])cc(S(C)(=O)=O)cc2[N+](=O)[O-])cc1`, the Potency entry was “inactive”.
Still for that read-out and setting: under `COc1ccc(NC(=O)CSc2nnnn2-c2cccc(OC)c2)cc1` stands “inactive”; under `COCc1[nH]nc2c1C(C1C=CCCC1)C(C#N)=C(N)O2` (stereo not drawn), 14.1 µM (active); under `Cc1ccc(-c2nc3ccc(Cl)cn3c2Cc2ccccc2)cc1`, “inactive”.
On to `COCCNC(=O)c1ccc(Cn2c(SCC(=O)NCC3CCCO3)nc3ccc(Br)cc3c2=O)cc1` (stereo not drawn), for which the Potency entry is “inactive”.
On the same count and under the same terms, under `O=C(O)C1CC(=O)N(Cc2cccnc2)C1` (stereo not drawn) stands “inactive”; under `COc1ccc(Cn2c(=O)[nH]c3cc(C(=O)N4CCN(C(=O)c5ccco5)CC4)ccc3c2=O)cc1`, “inactive”; under `CCOC(=O)C1=CC[C@@H](c2ccccc2)N(S(=O)(=O)c2ccc(C)cc2)[C@H]1c1ccc(CC)cc1`, “inactive”.
On the same count and under the same terms, next, `CC1(C(=O)NS(=O)(=O)C2CC2)CCCN(C(=O)CSc2ccccc2)C1` (stereo not drawn): “inactive”; `O=C(CCl)Nc1cccc(CP(=O)(c2ccccc2)c2ccccc2)c1`: 4.11 µM (active); `O=C(Nc1ccc(F)cc1)C1CCN(C(=O)c2ccc([N+](=O)[O-])cc2)CC1`: “inactive”.
The same measure, in the same setting: under `Cc1nc(/N=C(\N)NC(=O)NC2CCCCC2)nc2ccccc12` stands 23.1 µM (active).
Regarding `CN(C)c1ccc(Nc2c3c4c(cccc4n(C)c2=O)C(=O)c2ccccc2-3)cc1`, the Potency is 5.8 µM (active).
Same read-out and setting: under `CCCCC(O)C1=C[N+](=O)CC=C1` (stereo not drawn) stands “inactive”; under `O=c1c2c3c(sc2n(CCN2CCCC2)c(=O)n1Cc1ccccc1)CCCCC3`, “inactive”; under `Cc1ccc(S(=O)(=O)N2CCCCC2)cc1NC(=O)CCNC(=O)c1ccccc1Cl`, “inactive”.
`Oc1ccc(N2CCN(C(=S)NCc3ccccc3)CC2)cc1`: the Potency was 9.2 µM (active).
On the same count and under the same terms, next, `O=C(O)CC1(CC(=O)Nc2cccc(C(F)(F)F)c2)CCCC1`: “inactive”; `COc1ccc(C(=O)Nc2cccc(S(C)(=O)=O)c2)cc1`: “inactive”.
Still for that read-out and setting: under `O=C(Nc1ccc(Cl)cc1)C1Cc2c(-c3ccc4c(c3)OCO4)ccnc2O1` (stereo not drawn) stands “inactive”; under `O=C(CSc1nc(Nc2ccccc2)nc(N2CCOCC2)n1)Nc1cc(Cl)ccc1O`, 16.4 µM (active); under `C[C@H]1CN([C@@H](C)CO)C(=O)CCCn2cc(nn2)CO[C@@H]1CN(C)S(=O)(=O)c1cccs1`, “inactive”.
For the compound `CN(Cc1ccc(C(F)(F)F)cc1)C(=O)[C@H]1O[C@@H](n2cnc3c(N)ncnc32)[C@H](O)[C@@H]1O`, the Potency entry is “inactive”.
As to `C[C@@H](NC(=O)OC(C)(C)C)c1nnc(S(=O)(=O)Cc2ccccc2)o1`, the Potency was 16.4 µM (active).
As to `Cc1ccnc(NC(=O)c2ccoc2C)c1`, the Potency result is “inactive”.
Same read-out and setting: next, `COc1cccc(CNC(=O)[C@@H]2CCCN2C(=O)[C@@H]2CCCN2C(=O)c2ccccc2)c1`: “inactive”.
Same read-out and setting: under `COCc1cccc(-c2csc(C(O)c3ccc(F)cc3)n2)c1` (stereo not drawn) stands “inactive”; under `Cc1cccc(C)c1NC(=O)C(c1cccc(F)c1)N1CCN(C)CC1` (stereo not drawn), “inactive”.
On the same count and under the same terms, next, `COc1cccc(C(O)c2ncc(-c3ccc4ccccc4c3)[nH]2)c1` (stereo not drawn): “inactive”.
As for `CCc1nc2c(OCCOc3ccccc3)cccn2c1N(C)C(=O)c1cccs1`, the Potency result is “inactive”.
The same measure, in the same setting: under `c1ccc(Cn2nnc3c(N4CCCCC4)ncnc32)cc1` stands “inactive”; under `Cc1cc(Br)ccc1NC(=O)CCCOc1cc(=O)n(C)c2ccccc12`, “inactive”; under `CCCNC(=O)C1(C)CCN(C(=O)c2ccc(F)cc2Cl)C1` (stereo not drawn), “inactive”.
Take `O=C(NCc1ccccc1)C1CNCC(C(=O)NCc2ccccc2)C1` (stereo not drawn): the Potency entry was “inactive”.
Turning to `COc1ccc(Oc2c(Cl)cnn(-c3ccccc3)c2=O)cc1`, the Potency was 18.4 µM (active).
On the same count and under the same terms, under `Cc1ccc(S(=O)(=O)N2CC3C(=O)C[C@@H](c4ccccc4Cl)N(S(=O)(=O)c4ccc(C)cc4)C3CC2c2ccccc2)cc1` (stereo partly drawn) stands “inactive”; under `COc1ccc2sc(-c3ccc(N(C)C)cc3)c(-c3ccc4cc[nH]c4c3)c2c1`, “inactive”.
Still for that read-out and setting: next, `OC(CNCC1CCCO1)Cn1c2ccc(Br)cc2c2cc(Br)ccc21` (stereo not drawn): 20.6 µM (active).
Same read-out and setting: under `CCCCN1CC(N2CCN(Cc3cccc(C)c3)CC2)CS1(=O)=O` (stereo not drawn) stands “inactive”; under `CC(C)(C)C1CCC(=O)N2CCC[C@]2(c2ccccc2)C1` (stereo partly drawn), “inactive”; under `COc1cccc(-c2cc3nc(NCc4ccccc4OC)n(C)c(=O)c3s2)c1`, “inactive”.
Consider `OC[C@@H]1CN(Cc2ccc3c(c2)OCO3)C[C@H](n2cnc3c(NCc4ccco4)ncnc32)O1`, for which the Potency result is “inactive”.
Consider `O=C(Nc1ccc(Br)cn1)C1CCN(S(=O)(=O)c2cccs2)CC1`, for which the Potency is 9.2 µM (active).
As for `COc1ccc(Sc2ccc(NC(=O)c3cccc(Cl)c3)cc2C#N)cc1`, the Potency entry was “inactive”.
In the case of `CCCOc1ccc(F)cc1-c1cc(C(=O)Nc2ccc(F)cc2)[nH]n1`, the Potency entry was “inactive”.
With `Cc1nc2ccccc2nc(C)c1=NOCc1ccc(Cl)cc1Cl`, the Potency result is “inactive”.
Take `O=C1NC(c2ccccc2)Oc2ccccc21` (stereo not drawn): the Potency result was “inactive”.
Same read-out and setting: next, `COc1ccc(NS(=O)(=O)c2ccc(C(=O)Nc3c(C)n(C)n(-c4ccccc4)c3=O)cc2)cc1`: “inactive”; `Cc1ccc(C)c(NC(=O)c2ccc3nccnc3c2)c1`: “inactive”.
For the compound `CN(C)CCCN(C(=O)c1ccc(S(=O)(=O)N2CCCCCC2)cc1)c1nc2ccc(Br)cc2s1`, the Potency was 18.4 µM (active).
On the same count and under the same terms, under `Cc1cc(C)nc(N(C#N)CC(=O)Nc2ccccc2)n1` stands “inactive”; under `O=C1CCC(=O)N1CCC(=O)N(C(=O)NC1CCCCC1)C1CCCCC1`, “inactive”.
Same read-out and setting: next, `COc1ccc(CC(=O)NC2CCSc3ccccc32)cc1OC` (stereo not drawn): “inactive”.
Consider `CN1CCN(c2ccc3c(c2)OC[C@H](Cc2ccccc2)NS3(=O)=O)CC1`, for which the Potency result was “inactive”.
On the same count and under the same terms, next, `CCc1nc2c(=O)[nH]cnc2o1`: “inactive”; `COc1ccc(-c2ccc(C(=O)NC(C)C)c3occc23)c(C)c1`: “inactive”; `CCc1nc2ccc(C(=O)N3CCN(S(=O)(=O)CC)CC3)cn2c1N(C=O)CCC(C)C`: “inactive”.
In the case of `Cc1cccc(NS(=O)(=O)c2ccc(-c3cnc(C4CC4)o3)cc2)c1`, the Potency was 5.17 µM (active).
On the same count and under the same terms, next, `CC1(C(=O)Nc2ccccc2Br)CCN1C(=O)CC1CC1` (stereo not drawn): “inactive”.
Turning to `Cc1nc2c(OCc3ccc(Cl)cc3)cccn2c1N(C)Cc1cccs1`, the Potency was 16.4 µM (active).
Still for that read-out and setting: next, `COc1cccc(-n2cc3c(c2-c2ccccc2)c(=O)n(C)c(=O)n3C)c1`: “inactive”; `Cc1ccc(CN(C)C[C@@H]2OCc3cnnn3CCCC(=O)N([C@@H](C)CO)C[C@H]2C)cc1`: “inactive”.
